According to PubChem BioAssay AID1159580 (chemical genetic matrix, 2015):
Where “and” joins values, the source holds several entries; their conditions need not be identical. Equal values may be shown once. Screen size: about 5,500 compounds; about 2,000 (36%) were called active. Inconclusive results (about 18%) are left out. No stated cut-off is given here; in the data, active means normalized growth mostly below about 0.91 (no sharp cut-off); inconclusive means no clear call, values can overlap the other calls; inactive means mostly above about 0.92. The list shows a part of the results.

Test: chemical genetic growth profiling, strain panel (AID 1159580);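 further: tested at 20 µM; growth read once vehicle control cultures reached saturation at 30 °C; 1 = growth at the plate median or of vehicle wells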
Settings: S. cerevisiae deletion strains, growth OD

Measured: normalized growth

CCC[C@H](N[C@@H](C)C(=O)N1[C@H](C(=O)O)C[C@@H]2CCCC[C@@H]21)C(=O)OCC
inactive: locus YAL013W, strain DEP1, stronger effect = lower value 1.01 | locus YAL021C, strain ccr4, stronger effect = lower value 1.01 | locus YAL026C, strain drs2, stronger effect = lower value 1.01 | locus YAL030W, strain snc1, stronger effect = lower value 1.02 | locus YBL061C, strain skt5, stronger effect = lower value 1.01 | locus YBR009C, strain hhf1, stronger effect = lower value 1.01 | locus YBR021W, strain FUR4, stronger effect = lower value 1.03 | locus YBR023C, strain chs3, stronger effect = lower value 1.02 | locus YBR171W, strain sec66, stronger effect = lower value 1.02 | locus YBR229C, strain ROT2, stronger effect = lower value 1 | locus YBR231C, strain swc5, stronger effect = lower value 1.02 | locus YBR279W, strain paf1, stronger effect = lower value 1.01 | locus YCL011C, strain gbp2, stronger effect = lower value 1.01 | locus YCL016C, strain dcc1, stronger effect = lower value 1.01 | locus YCL029C, strain bik1, stronger effect = lower value 1.04 | locus YCL069W, strain vba3, stronger effect = lower value 1.02 | locus YCR088W, strain abp1, stronger effect = lower value 1.02 | locus YDL005C, strain med2, stronger effect = lower value 1.01 | locus YDL035C, strain GPR1, stronger effect = lower value 1.01 | locus YDL040C, strain nat1, stronger effect = lower value 1.01 | locus YDL074C, strain BRE1, stronger effect = lower value 1.02 | locus YDL101C, strain DUN1, stronger effect = lower value 1.01 | locus YDL134C, strain PPH21, stronger effect = lower value 1.01 | locus YDL185W, strain tfp1, stronger effect = lower value 1.02 | locus YDL192W, strain arf1, stronger effect = lower value 1.02 | locus YDR001C, strain nth1, stronger effect = lower value 1.01 | locus YDR069C, strain doa4, stronger effect = lower value 1.03 | locus YDR101C, strain arx1, stronger effect = lower value 1.01 | locus YDR137W, strain rgp1, stronger effect = lower value 0.99 | locus YDR150W, strain NUM1, stronger effect = lower value 1.02 | locus YDR159W, strain sac3, stronger effect = lower value 1.02 | locus YDR162C, strain NBP2, stronger effect = lower value 1.01 | locus YDR195W, strain ref2 1.04 | locus YDR297W, strain sur2, stronger effect = lower value 1.02 | locus YDR318W, strain mcm21, stronger effect = lower value 1.02 | locus YDR334W, strain swr1, stronger effect = lower value 1.01 | locus YDR335W, strain msn5, stronger effect = lower value 1.01 | locus YDR388W, stronger effect = lower value 1.03 | locus YDR392W, strain spt3, stronger effect = lower value 0.981 | locus YDR502C, strain sam2, stronger effect = lower value 1.01 | locus YEL003W, strain gim4, stronger effect = lower value 1.01 | locus YEL037C, strain rad23, stronger effect = lower value 1.02 | locus YEL061C, strain CIN8 (second series), stronger effect = lower value 1.01 | locus YEL061C, strain CIN8, stronger effect = lower value 1 | locus YER015W, strain faa2, stronger effect = lower value 1.01 | locus YER016W, strain bim1, stronger effect = lower value 1.02 | locus YER110C, stronger effect = lower value 1.02 | locus YER111C, strain swi4, stronger effect = lower value 1.02 | locus YER155C, strain BEM2 (second series), stronger effect = lower value 1.05 | locus YER155C, strain BEM2, stronger effect = lower value 1 | locus YER167W, strain BCK2, stronger effect = lower value 1.02 | locus YFR010W, strain ubp6, stronger effect = lower value 1.03 | locus YGL078C, strain dbp3, stronger effect = lower value 1.02 | locus YGL086W, strain mad1, stronger effect = lower value 1.02 | locus YGL167C, strain pmr1, stronger effect = lower value 1.02 | locus YGL173C, strain kem1, stronger effect = lower value 1.01 | locus YGL227W, strain vid30, stronger effect = lower value 1.02 | locus YGL240W, strain doc1, stronger effect = lower value 1.03 | locus YGL248W, strain PDE1, stronger effect = lower value 1.01 | locus YGL253W, strain hxk2, stronger effect = lower value 1.02 | locus YGR078C, strain PAC10, stronger effect = lower value 1.02 | locus YGR135W, strain pre9, stronger effect = lower value 1.01 | locus YGR229C, strain SMI1, stronger effect = lower value 1.02 | locus YGR252W, strain gcn5, stronger effect = lower value 1.01 | locus YHR013C, strain ard1, stronger effect = lower value 1.02 | locus YHR027C, strain rpn1, stronger effect = lower value 1.02 | locus YHR030C, strain SLT2, stronger effect = lower value 1.01 and 1 | locus YHR079C, strain IRE1 (second series), stronger effect = lower value 1.01 | locus YHR079C, strain IRE1, stronger effect = lower value 0.993 | locus YHR094C, strain hxt1, stronger effect = lower value 1.02 | locus YHR129C, strain ARP1, stronger effect = lower value 1.01 | locus YHR142W, strain chs7, stronger effect = lower value 1.03 | locus YHR200W, strain rpn10, stronger effect = lower value 1.03 | locus YIL066C, strain RNR3, stronger effect = lower value 1.02 | locus YIL073C, strain SPO22, stronger effect = lower value 1.03 | locus YIL125W, strain kgd1, stronger effect = lower value 1.02 | locus YIR030C, strain dcg1, stronger effect = lower value 1.01 | locus YJL092W, strain hpr5, stronger effect = lower value 1.01 | locus YJL095W, strain BCK1 (second series), stronger effect = lower value 1.02 | locus YJL095W, strain BCK1, stronger effect = lower value 1.01 and 1 | locus YJL115W, strain asf1, stronger effect = lower value 1.02 | locus YJL129C, strain trk1, stronger effect = lower value 1.01 | locus YJL134W, strain LCB3, stronger effect = lower value 1.02 | locus YJL154C, strain vps35, stronger effect = lower value 1.01 | locus YJL164C, strain tpk1, stronger effect = lower value 1.01 | locus YJL166W, strain qcr8, stronger effect = lower value 1.04 | locus YJL168C, strain set2, stronger effect = lower value 1.02 | locus YJL187C, strain SWE1 (second series), stronger effect = lower value 1.01 | locus YJL187C, strain SWE1, stronger effect = lower value 1.01 | locus YJR043C, strain POL32, stronger effect = lower value 1.01 | locus YJR066W, strain TOR1, stronger effect = lower value 0.96
